# Screening data as filed in PubChem BioAssay.
# A selection: hits, their analogues and other compounds. The true share with any hit is near 11%.
# BAZ2B inh: inhibitors of human BAZ2B bromodomain | Q9UIF8 | AlphaScreen BAZ2B-H3K14Ac peptide displacement | Potency, µM (titrated, usually from 114 µM), most hits filed as inhibitors | hit rate 4.4% among 360,000 | AID 504333; note: nearly all actives have a fitted effect of over 60% in size
#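 Inhibition is scored as reduced AlphaScreen emission. The BAZ2B/b-H3(5-23)K14Ac complex (50 nM each) in PBS pH 7.4, 0.01% Tween-20 meets compound (up to 110 uM) for 30 min at RT before bead addition.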
# HP1b binding inh: HP1-beta chromodomain-methylated histone interaction inhibition; P83916; AlphaScreen HP1-beta / biotin-H3K9me3 peptide binding; Potency, µM (series often up to 114 µM), hits mostly inhibitors; hit rate 0.56% among 390,000; note: nearly all actives have a fitted effect of over 70% in size
# Target sequence (P83916 whole entry, looked up): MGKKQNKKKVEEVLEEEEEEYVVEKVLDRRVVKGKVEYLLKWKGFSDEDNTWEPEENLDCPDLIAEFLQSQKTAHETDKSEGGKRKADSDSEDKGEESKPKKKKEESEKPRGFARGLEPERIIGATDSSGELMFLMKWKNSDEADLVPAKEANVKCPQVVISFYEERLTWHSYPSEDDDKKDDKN
#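 HP1-beta protein (50 nM final) preincubated 30 min at room temperature with biotinylated H3(1-18)K9me3 peptide (50 nM) in PBS pH 7.4, 0.01% Tween-20, then compound added for 30 min. AlphaScreen streptavidin donor/nickel chelate acceptor beads (10 ug/mL final), 30 min dark, luminescence read.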
# L3MBTL1 inh: inhibitors of human L3MBTL1 | Potency, µM (series often up to 57.1 µM), hits mostly inhibitors | AID 485360 | AlphaScreen L3MBTL1–H3K9me1 peptide binding | Q9Y468 | hit rate 0.66% among 230,000; note: nearly all actives have a fitted effect of over 60% in size
#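 First, the protein-peptide complex forms for 30 min at room temperature (L3MBTL1 50 nM, biotinylated H3K9me1 peptide 75 nM). Next, compounds are pin-transferred and incubated 30 min. Finally, AlphaScreen beads are added and read after 30 min.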
# JMJD2A Tudor: blocks the human JMJD2A Tudor domain | O75164 | AlphaScreen JMJD2A-Tudor / H3K4me3 peptide binding | Potency, µM (highest dose often 114 µM), hits mostly inhibitors | hit rate 4.4% among 390,000 | AID 504339; note: nearly all actives have a fitted effect of over 50% in size
# G9a block: G9a (human) methyltransferase inhibition | Q96KQ7 | G9a H3K9 monomethylation, AlphaScreen, 2 h | Potency, µM (series often up to 102 µM), actives largely listed as inhibitors | hit rate 8.8% among 350,000 | AID 504332; note: nearly all actives have a fitted effect of over 75% in size
# Target sequence (Q96KQ7 913-1193 limits assumed): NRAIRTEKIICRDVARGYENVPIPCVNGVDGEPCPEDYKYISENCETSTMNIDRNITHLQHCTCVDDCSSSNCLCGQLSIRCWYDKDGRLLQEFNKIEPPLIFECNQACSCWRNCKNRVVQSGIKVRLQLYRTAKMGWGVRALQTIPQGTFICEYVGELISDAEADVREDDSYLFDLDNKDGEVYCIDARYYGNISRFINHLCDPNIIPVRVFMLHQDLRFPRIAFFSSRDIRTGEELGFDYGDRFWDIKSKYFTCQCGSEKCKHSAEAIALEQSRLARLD
#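 AlphaScreen detection with an anti-monomethyl H3K9 antibody quantified product after a 2 h room-temperature reaction containing 500 nM biotinylated H3K9 peptide, 20 µM SAM and 20 nM enzyme, which had been preincubated 15 min with compound.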
# Hits are given with their value; i = inactive; ? = inconclusive; nt = no result given; [ ] = dose if it differs, or a comment. Calls come from the whole dose curve; as a rule, active = well fitted inhibition curve with a large enough effect; inconclusive = small, poorly fitted or top-dose-only effect; inactive = no such curve, though single readings can be large or run the other way.
SMILES,BAZ2B inh,HP1b binding inh,L3MBTL1 inh,JMJD2A Tudor,G9a block
CCC(=O)Nc1nc(C)nc(C)c1C(C)=O,i,i,i,i,45µM
CN(C)N=Nc1ccc(-c2cn(Cc3ccccc3)cn2)cc1,45µM,i,i,?,nt
CN1CCc2c(sc3c2C(=O)NC(c2cccc(OC(=O)c4cccs4)c2)N3)C1 (centres undefined),i,i,i,?,39.8µM
CCc1ccc(C2=NN(CCC(=O)NCc3cccs3)C(=O)CC2)cc1,i,i,nt,i,i
O=C(c1ccco1)n1c(=S)nc2ccccn21,i,i,i,i,?
Cc1cc(NC(=O)NCc2ccc3c(c2)CCN3C(=O)c2ccccc2)ccc1Br,i,i,nt,i,i
COc1ccc2c(c1)c1c(c(=O)n(-c3ccccc3)c(=O)n1CC(=O)Nc1ccc(F)cc1)n2C,i,i,nt,i,i
Cc1cc(/C=N/n2c(COc3ccccc3C)nc3ccccc3c2=O)c(O)c([N+](=O)[O-])c1,?,?,?,25µM,?
O=C(NCc1ccccn1)Nc1cccc(NC(=O)NCc2ccccn2)c1,i,i,i[11.4 µM],i,i
COc1ccc2nc(/N=C/c3cccc(OC)c3O)sc2c1,i,i,nt,i,i
COc1ccc([C@H]2CC(=O)C=C(c3ccc(OC)c(F)c3)C2)cc1,i,i,i,i,i[2.33 µM]
COC(=O)c1scc(-c2ccc(C)cc2)c1S(=O)(=O)Nc1ccc(NC(C)=O)cc1,i,i,nt,i,i
FC(F)(F)c1ccc(-c2nc(=S)[nH][nH]2)cc1,i,i,nt,22.4µM,3.55µM
O=C(NCc1n[nH]c(=S)n1-c1ccccc1)c1ccc(S(=O)(=O)N2CCCCC2)cc1,i,i,nt,?,8.9µM
CSc1ccccc1Sc1cc(C(=O)O)c2ccccc2n1,i,i,i,i,10µM
CCOC(=O)c1ccc(NC(=O)c2nc[nH]c2C(=O)N(CC)CC)cc1,i,i,nt,i,?
COc1ccc(CCNC(=O)COC(=O)c2cc(=O)[nH]c3ccccc23)cc1,nt,i,i,i,nt
O=C1CCCC2=C1C1(CCCC1)N=C(Nc1nc3cc4ccccc4cc3o1)N2,nt,nt,nt,89µM,nt
c1nc(NCc2ccc3c(c2)OCO3)c2[nH]cnc2n1,nt,i,nt,i,nt
Cc1c(P(=S)(c2ccccc2)c2ccccc2)[n+]2ccccc2n1Cc1ccccc1,nt,nt,nt,i,nt
Cc1cc(C)c(NC(=O)/C=C\C(=O)O)c(Cl)c1,i,i,i,i,?
CCOc1ccc(NC(=O)NCCCN2CCN(c3ccc(OC)cc3)CC2)cc1,i,i,nt,?,?
Cc1ccc(Cl)cc1N1CCN(Cc2nc3c(c(=O)[nH]c(=O)n3C)n2Cc2ccccc2F)CC1,i,i,i,?,40µM
CCn1cc(/C=C(\NC(=O)c2ccc(OC)c(OC)c2)C(=O)NCCCn2ccnc2)c2ccccc21,i,i,nt,?,i
O=[N+]([O-])c1cccnc1Sc1ccc(Br)cc1,nt,?,nt,56µM,nt
SMILES,BAZ2B inh,HP1b binding inh,L3MBTL1 inh,JMJD2A Tudor,G9a block
CCc1ccc(OCC(=O)NNCC(=O)Nc2ccc(OC)cc2)cc1,i,i,i,i,i
O=C1CCN(S(=O)(=O)c2ccccc2)N1,i,i,i,i,11µM
COCCCNC(=O)CN1C(=O)COc2ccc(S(=O)(=O)N3CCCC3)cc21,i,i,nt,i,i
Cc1ccc(Cl)cc1Nc1nc(-c2sc(NC(=O)C(C)(C)C)nc2C)cs1,56µM,i,i,?,?
CC(C)c1ccc(S(=O)(=O)NC2CCS(=O)(=O)C2)cc1 (centres undefined),i,i,i,i,i
CCc1ccc(NC(=O)c2cc(-c3ccc(OC)cc3)on2)cc1,56.2µM,i,nt,i,i
CCC(=O)N1CCc2cc(S(=O)(=O)CCC(=O)NCc3ccccc3Cl)ccc21,nt,i,nt,i,i
Cc1nc2sc(C(c3ccccc3)N3CC(C)OC(C)C3)c(O)n2n1 (centres undefined),i,i,i,i,i
CCCS(=O)(=O)N1CCN(Cc2ccncc2)CC1,35.5µM,?,nt,20µM,?
Cc1ccc(NC(=O)CN(C)S(=O)(=O)c2ccc3c(c2)n(C)c(=O)c(=O)n3C)cc1C,i,i,nt,i,i
COc1cc(Br)cc(CN2CCN(C/C=C/c3ccccc3)CC2)c1O,39.8µM,i,i,?,39.8µM
COc1cc(C(=O)Nc2ccc(Nc3ccccc3)cc2)cc(OC)c1OC,?,i,i,?,50.1µM
